# According to PubChem BioAssay (NCI):
# This is part of a sample that, as a whole, favours compounds with a hit. Of some 83,000 tested, about 20% had one in any assay.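 Percent growth is the endpoint: 0 to 100 indicates growth inhibition (40 means 60% inhibition), 0 means no net growth, and negative values indicate cell death.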 Values without a mark were called inactive. The source made the active and inactive calls. Rule for the calls: active = growth percent below 10; inactive = the rest.
# Columns and labels:
# Assay in all cases: NCI-60 one-dose screen, 48 h (100 = growth as untreated, 0 = no growth, -100 = all killed)
# Details in all cases: 10 µM unless noted
# SK-MEL-2 melanoma = system: SK-MEL-2 melanoma
# EKVX NSCLC = system: EKVX NSCLC
# SN12C renal = system: SN12C renal
# UO-31 renal = system: UO-31 renal
# TK-10 renal = system: TK-10 renal
# ACHN renal = system: ACHN renal
# CAKI-1 renal = system: CAKI-1 renal
# CCRF-CEM leukemia = system: CCRF-CEM leukemia
# MOLT-4 leukemia = system: MOLT-4 leukemia
# A498 renal = system: A498 renal
Structure (SMILES),growth (SK-MEL-2 melanoma),growth (EKVX NSCLC),growth (SN12C renal),growth (UO-31 renal),growth (TK-10 renal),growth (ACHN renal),growth (CAKI-1 renal),growth (CCRF-CEM leukemia),growth (MOLT-4 leukemia),growth (A498 renal)
N#C/C(=C\c1ccc(-c2ccc(F)cc2)o1)c1nc(-c2ccco2)cs1,108%,40.2%,101%,69.8%,64.2%,98.1%,92%,84.2%,91.6%,–
Cc1ccc(-c2nc([P+](c3ccccc3)(c3ccccc3)c3ccccc3)c(N3CCOCC3)o2)cc1,-18.7% (active),17.6%,1.43% (active),12%,20.8%,8.24% (active),13.1%,8.32% (active),-8.12% (active),–
CCOC(=O)c1ccc2c(c1)[n+](=O)c(C(=O)C1CCCS1)c(C(F)(F)F)n2[O-] (configuration not stated),-87.3% (active),-77% (active),-47.3% (active),-92.4% (active),-96.5% (active),-86.9% (active),-85.4% (active),-44% (active),-67.3% (active),–
O=C(O)c1cccc2c1-c1ccc(Cl)cc1C2,102%,110%,105%,89.7%,103%,107%,86.5%,99.5%,89.9%,–
C[C@@H](C(=O)O)c1ccc2c3cc(Cl)ccc3n(Cc3cc(=O)oc4ccc(Cl)cc34)c2c1,101%,97%,98.8%,76.3%,116%,99.8%,–,105%,101%,102%
Cc1c(C)c2c(c(C)c1NC(=O)CCCCCCC(=O)O)CCC(C)(CCCC(C)CCCC(C)CCCC(C)C)O2 (configuration not stated),43.2%,86.3%,77.5%,75.7%,87.6%,101%,100%,71.3%,76.7%,–
O=[N+]([O-])c1ccc(/C=N\Nc2ccccc2)cc1,49.5%,76.6%,87.3%,65.5%,111%,72.6%,72.8%,–,89.7%,75.3%
COc1ccc(C2=NN(c3nc(-c4ccc(OC)cc4)c(C#N)c(=O)n3C)C(=O)CC2)cc1,98.4%,107%,88.8%,85.9%,107%,101%,96%,91%,96.6%,–
CC(=O)N1N=C(c2ccc(C)cc2)CC1c1ccc(Oc2ccc(Br)cc2)cc1 (configuration not stated),106%,83.1%,78.5%,39.2%,71.1%,99.5%,74.6%,93.2%,71.3%,–
S=c1[nH]nc2ccccn12,95.3%,102%,106%,87.7%,85.7%,102%,102%,101%,80.7%,100%
CC[C@]12C=CCN3CC[C@@]4(c5cc([C@H]6CCC(=O)N6)c(OC)cc5N(C)[C@H]4[C@@](O)(C(=O)OC)[C@@H]1OC(C)=O)[C@@H]32,98.4% [2.5 µM],111% [2.5 µM],96.9% [2.5 µM],86.3% [2.5 µM],106% [2.5 µM],90% [2.5 µM],94.4% [2.5 µM],99.6% [2.5 µM],102% [2.5 µM],116% [2.5 µM]
CCC(CC)C(=O)OC(C)COc1ccc(C(C)(C)C)cc1 (configuration not stated),101%,105%,99.4%,97.3%,97%,102%,98.8%,93%,82.7%,–
COc1cc2c(cc1-c1c(C)noc1C)ncc1nc(C3CCCCC3)n([C@@H](C)COC(F)F)c12,64.4%,39.2%,55.3%,23.6%,28.9%,37.8%,26.7%,46.1%,39.5%,–
OCC(CO)(CCl)CCl,87.8%,104%,98.3%,104%,95%,104%,95%,90.4%,91.1%,–
Cc1cc(Cl)nc(N(CCCNc2ccnc3cc(Cl)ccc23)Cc2ccco2)n1,39.4%,24.1%,26.6%,10.9%,41.7%,28.4%,–,20.6%,-1.04% (active),38.1%
C=C1C(=O)O[C@H]2[C@H]1CC/C(COC(=O)NCCc1c[nH]c3ccccc13)=C\CC[C@@]1(C)O[C@@H]21,61.5%,69.2%,-0.18% (active),-100% (active),-20.7% (active),-93.7% (active),–,3.28% (active),-3.9% (active),80.8%
Cn1c(=O)c2c(ncn2CC(=O)Nc2ccc(S(N)(=O)=O)cc2)n(C)c1=O,104%,103%,105%,88.8%,91.8%,111%,93.8%,97.5%,103%,105%
Cc1ccc(-c2nc([P+](c3ccccc3)(c3ccccc3)c3ccccc3)c(N3C[C@H]4C[C@H](C3)c3cccc(=O)n3C4)o2)cc1,87.7%,80.6%,95.2%,83.6%,98.8%,109%,98.5%,78.4%,96.6%,–
C=C(C)[C@@H]1CC[C@]2(C)[C@H](CC=C3[C@@H]4CC(C)(C)CC[C@]4(C(=O)OC)CC[C@]32C)[C@@]1(C)CC/C(N)=N/O,46.6%,25.2%,36.4%,40.3%,67.9%,43.8%,37%,37.3%,6.47% (active),–
O=S(=O)(NCCNc1cc(-c2cn(-c3ccccc3)nc2-c2cccc(O)c2)ccn1)c1ccc(C(F)(F)F)cc1,56.2%,52.3%,33.9%,-39.8% (active),59.9%,18.3%,-1.88% (active),16.9%,4.81% (active),–
Cc1ccsc1-c1ccc2c(c1)COC2(CCCN(C)C)c1ccc(F)cc1 (configuration not stated),85.4%,65.6%,56.7%,39.3%,73.7%,62.1%,38.4%,39%,27.3%,–
C=C(C)[C@@H]1CC[C@]2(C(=O)O)CC[C@]3(C)[C@H](CC[C@@H]4[C@@]5(C)C/C(=C/c6cccc(I)c6)C(=O)C(C)(C)[C@@H]5CC[C@]43C)[C@@H]12,11.2%,24.9%,31.1%,23.6%,29.6%,30.5%,11.9%,25.6%,13%,–
Nc1ccc(Br)cn1,98.8%,110%,96.3%,93.4%,107%,109%,113%,80.4%,91.5%,–
CN(CSc1ccc(Cl)cc1)c1ccc(CSc2ccc(Cl)cc2)cc1,78.1%,86.8%,36.9%,26.6%,87.1%,87.4%,44.7%,6.37% (active),8.87% (active),–
COc1cccc(-c2nn(-c3ccccc3)cc2-c2ccnc(NCCCNS(=O)(=O)c3ccc(Cl)cc3)c2)c1,47.1%,64%,49.3%,22%,52.3%,38.6%,49.1%,21.4%,14.8%,42.3%
NCCn1cc(-c2nc(-c3c[nH]c4ncccc34)cs2)c2ccccc21,103%,53.6%,78.7%,51.3%,148%,82.9%,–,88.5%,96.4%,88.2%
C=COCCCCCCCCCCCCCCCCCC,111%,118%,88.4%,124%,101%,108%,99.7%,91.5%,96.3%,–
